From PubChem BioAssay
phage Ecoli inh: E. coli growth loss with phage present | hit rate 0.26% among 360,000 | inhibition, % at 11.9 µM | growth absorbance | AID 651602; in the data active = inhibition above about 11%
E coli growth-1: blocks Escherichia coli growth; OD600, 23 h; hits give low values; OD600 absorbance (concentration not given with the values); hit rate 0.21% among 330,000; AID 1053175;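 active = OD600 absorbance below the run mean of sample wells minus 3.6 SD, in any replicate, cut at about 0.56 in these data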
AddAB inh: less growth of phage-infected E. coli with AddAB | E. coli expressing H. pylori AddAB, absorbance growth | AID 435030 | hit rate 0.29% among 330,000 | inhibition, % at 11.9 µM; in the data active = inhibition above about 12%
Tat export inh: E. coli Tat transport inhibition; E. coli MC4100 TorA-mCherry Tat export, fluorescence; inhibition, % at 10 µM; hit rate 0.036% among 340,000;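 active = mean replicate inhibition at least 50% and at least half of replicates individually reaching 50%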;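 note: exported cargo escapes ClpAP degradation while cytoplasmic cargo is degraded and loses fluorescence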
E coli growth-2: bacterial growth inhibition, counter-screen for AddAB inhibitors | E. coli V3065 growth, OD600 absorbance, 18 h | inhibition, % at 11.9 µM | hit rate 0.27% among 330,000 | AID 449728;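 active = inhibition above the campaign's mean inhibition across all tested compounds plus 3 SD, cut at about 9.9% in these data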;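 note: uninfected addAB+ strain grown without phage in ampicillin broth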
RecBCD conf: confirmation: growth loss of phage-infected RecBCD+ E. coli (RecBCD inhibitor screen). shares compounds with phage Ecoli inh. inhibition, % at 11.9 µM. hit rate 45% among 890. E. coli V66 + T4 2- phage, growth OD;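 active = mean inhibition over triplicates exceeding the hit threshold derived in the original primary screen, cut at about 11% in these data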
Ecoli viability: inhibits E. coli viability, flagging RecBCD hits as nonselective. shares compounds with phage Ecoli inh. absorbance (OD) growth. inhibition, % at 11.9 µM. hit rate 29% among 890; in the data active = inhibition above about 20%;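 note: E. coli strain V66 grown with compound alone and no phage infection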
AddAB phage OD: growth loss of phage-infected AddAB E. coli, RecBCD counter-screen; shares compounds with phage Ecoli inh; inhibition, % at 11.9 µM; hit rate 45% among 890; AID 651984; E. coli expressing H. pylori AddAB + T4 phage, OD growth; gene 2 mutant T4, recBCD-deleted host;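 active = mean inhibition above the solvent-only control wells' mean plus 3 SD, cut at about 22% in these data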;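 note: higher means less bacterial growth from phage killing when AddAB is blocked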
Numbers stand for hits; - = inactive; ? = inconclusive; . = not tested or not shown. Compounds with a hit are over-represented: about 0.51% of the library has one in this group of screens.

SMILES | phage Ecoli inh | E coli growth-1 | AddAB inh | Tat export inh | E coli growth-2 | RecBCD conf | Ecoli viability | AddAB phage OD
CC(=O)OCC1=C(C(=O)OC(C)(C)C)N2C(=O)[C@@H](NC(=O)Cc3ccccc3)[C@H]2SC1 | - | - | . | - | . | . | . | .
CCCC(=O)NC(c1cccc([N+](=O)[O-])c1)c1ccc2cccnc2c1O (centres undefined) | 22.8 | . | . | . | . | 16.4 | 20.4 | 25.6
CCc1ccc(C(C)NC(=S)NC2CCCCC2)cc1 (centres undefined) | . | - | . | - | . | . | . | .
COc1cccc(C(Nc2ccccc2)c2ccc3ccc(C)nc3c2O)c1 (centres undefined) | 12 | . | . | . | . | - | - | -
CN(C)C(=O)c1cc(Cl)ccc1Sc1cc(Cl)ccc1Cl | - | - | - | - | - | . | . | .
C/C(C=NNC(=O)Cn1cnc2c1c(=O)n(C)c(=O)n2C)=C\c1ccccc1 | . | - | . | . | . | . | . | .
Nc1nc(SCc2ccccc2)c2[nH]cnc2n1 | - | - | - | - | - | . | . | .
CC(C)[C@H](CN1CCC[C@H]1CN1C(N)=NC[C@@H]1Cc1ccccc1)N1C[C@@H](Cc2ccccc2)N(CCc2ccc(Cl)c(Cl)c2)C1=N | . | . | - | - | - | . | . | .
CCn1ccc(C(=O)NC2C(=O)N3C(C(=O)O)=C(C)CSC23)n1 (centres undefined) | - | - | - | - | - | . | . | .
O=C(NNC(=O)c1cc2ccccc2cc1O)Nc1ccc(F)cc1F | 11.1 | - | - | - | - | - | - | -
CCc1ccc(NC(=O)CCC(=O)N2CCSc3ccccc32)cc1 | 14 | - | - | - | - | - | - | -
CCCCn1nnc(NC(=O)c2ccc(-c3ccccc3[N+](=O)[O-])o2)n1 | - | - | - | - | - | . | . | .
COc1ccc(C(=O)COc2ncnc3cc(Cl)ccc23)cc1 | 98 | - | - | - | - | - | - | -
Cc1c(Cl)sn(-c2ccc(Cl)cc2)c1=O | 98 | 0.062 | . | ? | . | 99 | 100 | 100
CCN(CC)c1ccc(C(NC(=O)C(C)C)c2ccc3cccnc3c2O)cc1 (centres undefined) | 20.9 | . | . | . | . | - | - | -
CCS(=O)(=O)NCCc1csc(-c2cccnc2)n1 | 97 | - | - | - | - | - | - | -
CCCn1c(SCC(=O)NC2CCCC2)nnc1-c1ccccn1 | 38 | - | - | - | - | - | - | -
COc1cccc(-c2cnc(C(O)c3cccc(OC)c3)[nH]2)c1 (centres undefined) | 11.1 | . | . | . | . | - | - | -
O=C(NN=C/C=C\c1ccco1)c1cccnc1 | . | - | . | . | . | . | . | .
Oc1ccc(CN2CCN(c3ccccc3)CC2)c2cccnc12 | . | - | - | - | - | . | . | .
Cc1nnc(C)n1N=Cc1ccc(-c2ccccc2Cl)o1 | . | - | . | . | . | . | . | .
O=C(CSc1ccc(-c2ccccc2)nn1)c1ccccc1 | - | - | - | - | - | . | . | .
O=C(Nc1cccc(Cl)c1)Nc1cccc(Cl)c1 | - | - | - | - | - | . | . | .
O=[N+]([O-])c1ccc(C=NNC(=S)Nc2ccccc2F)o1 | . | - | . | . | . | . | . | .
c1ccc(C2CN3C(=N2)Sc2ccccc23)cc1 (centres undefined) | . | - | . | . | . | . | . | .
SMILES | phage Ecoli inh | E coli growth-1 | AddAB inh | Tat export inh | E coli growth-2 | RecBCD conf | Ecoli viability | AddAB phage OD
COc1ccc(N(C)S(=O)(=O)c2ccc(Cl)c(C(=O)NNC(=O)c3ccccc3O)c2)cc1 | 12 | - | . | - | . | - | - | -
C#CCOCCOCCOCCNc1nc(N2CCN(C(=O)CCCCCCCCCCNC(=O)C(CCSC)n3cc(CCO)nn3)CC2)nc(N2CCN(C(=O)CCCCCCCCCCNC(=O)C(C(C)O)n3cc(C)nn3)CC2)n1 (centres undefined) | . | - | . | . | . | . | . | .
CC(NC(=O)Nc1nnc(C(F)(F)F)s1)(C(F)(F)F)C(F)(F)F | 13.4 | - | - | - | 10.8 | 14.7 | - | -
Cn1ccsc1=NC(=O)c1ccc([N+](=O)[O-])o1 | 100 | 0.062 | 99 | - | 99 | 99 | 101 | 101
CCOC(=O)NN=Cc1c(C)nn(-c2ccccc2Cl)c1Cl | . | - | . | . | . | . | . | .
CC1(C)S[C@@H]2[C@H](NC(=O)[C@H](N)c3ccccc3)C(=O)N2[C@H]1C(=O)OC1OC(=O)c2ccccc21 (some centres undefined) | 21.4 | . | - | - | - | 29.5 | 53.0 | -
Cc1nnc(SCC2=C(C(=O)O)N3C(=O)C(NC(=O)Cn4cnnn4)C3SC2)s1 (centres undefined) | 100 | 0.062 | - | - | - | 104 | 106 | -
CCOc1cc(C2Nc3cccc4cccc(c34)N2)ccc1O | . | - | - | - | - | . | . | .
COc1ccc(OC)c(C(O)=CC(=O)C(=O)Nc2ccccc2OC)c1 | . | - | . | . | . | . | . | .
COc1ccc(OC)c(C=NNC(=O)Cn2ccnc2C)c1 | . | - | . | . | . | . | . | .
OCC1OC(n2cnc3c(=S)nc[nH]c32)CC1O (centres undefined) | 17.9 | - | . | - | . | - | - | -
O=C(NN=Cc1ccc(Br)s1)c1ccncc1 | . | - | . | . | . | . | . | .
COc1ccccc1C(=O)NC(CCSC)C(=O)NNC(=O)c1ccccc1O (centres undefined) | 12 | - | - | - | - | - | - | -
O=C(NNC(=O)c1cc2ccccc2cc1O)NC1CCCCC1 | 13.1 | - | . | - | . | - | - | -
CC1=C(C(=O)OCC2CCCO2)C(c2coc3ccc(Cl)cc3c2=O)C2=C(CCCC2=O)N1 (centres undefined) | - | - | - | - | - | . | . | .
O=C(O)c1cn(-c2ccc(F)cc2)c2cc(N3CCNCC3)c(F)cc2c1=O | 99 | . | . | 114 | . | 102 | 103 | 103
C(=NNc1ccccc1)c1nc2ccccc2s1 | . | - | . | . | . | . | . | .
O=[N+]([O-])c1ccc(O)c(C2CCCCC2)c1 | 12 | 0.19 | . | - | . | - | - | -
CCCC(=O)Nc1ccc(C(=O)NN=Cc2ccc([N+](=O)[O-])o2)cc1 | . | - | . | . | . | . | . | .
COc1cccc(C(=O)NC2C(=O)N3C(C(=O)O)=C(COC(C)=O)CSC23)c1 (centres undefined) | - | . | - | - | - | . | . | .
C/C(C=NN1CCN(c2ccccc2)CC1)=C\c1ccco1 | . | - | . | . | . | . | . | .
CC(=O)Nc1ccc(C)cc1 | - | - | - | - | - | . | . | .
Cc1nnc(SCC2=C(C(=O)O)N3C(=O)[C@@H](NC(=O)Cn4cnnn4)[C@H]3SC2)s1 | 94 | 0.045 | - | - | - | 102 | 104 | -
COc1cccc(-c2cnc(C(O)c3cc(C)cc(C)c3)[nH]2)c1 (centres undefined) | 13 | . | . | . | . | - | - | -
O=C(CNC(=O)c1ccccc1)NN=Cc1ccc([N+](=O)[O-])o1 | . | - | . | . | . | . | . | .
Cc1nnc(NC(=O)CSc2ccc(-c3cccnc3)nn2)s1 | - | - | - | - | - | . | . | .
